Bioassay records as filed in PubChem BioAssay.
Hits are enriched below; roughly 1.3% of the tested compounds scored in any of these assays.
Mtb hypoxia rep: Mtb hypoxia fluorescent reporter inhibition. fluorescence inhibition, % (concentration not given with the values). hit rate 0.1% among 300,000. M. tuberculosis hypoxia-regulated fluorescent reporter, fluorescence; in the data active = fluorescence inhibition mostly above about 23%, no sharp cut-off; inactive = mostly below about 17%
PfHsp40 rescue: rescue of PfHsp40-mediated yeast toxicity; S. cerevisiae expressing PfHsp40, growth rescue, ATP luminescence; growth rescue, % at 12.5 µM; hit rate 0.68% among 340,000; in the data active = growth rescue above about 28%, passing the limit was not always enough; inconclusive = no clear call, values can overlap the other calls;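 also: yeast W303a lacking pdr1 and pdr3 grown in galactose medium; growth measured after three days at 30 °C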
TcdB GH inh: inhibitors of Clostridioides difficile toxin B glycohydrolase; hit rate 0.24% among 350,000; AID 652162; TcdB glycohydrolase enzymatic assay, plate reader; inhibition, % at 9.99 µM; in the data active = inhibition above about 10%
Sa RN4220 lethal: S. aureus RN4220 growth inhibition; OD600, 16 h; inhibition, % (concentration not given with the values); hit rate 0.33% among 330,000; AID 1259311; in the data active = inhibition above about 85%;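 also: plate controls were untreated cells for no effect and reference antibiotic for full effect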
ugtP null kill: kills S. aureus RN4220 lacking UgtP; S. aureus RN4220 ugtP deletion, OD600 growth, 16 h; growth inhibition, % (no concentration beside the values); hit rate 0.54% among 330,000; in the data active = growth inhibition above about 68%;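 also: plate controls were untreated wells for no effect and antibiotic for full effect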
MazEF act: activators of E. coli MazEF toxin-antitoxin RNase. FAM/BHQ RNA-DNA oligo cleavage fluorescence, 5 h. AID 504720. P0AE70. hit rate 0.32% among 350,000. activation, % at 20 µM; in the data active = activation above about 50%
* marks the source's active call; other numbers are inactive results; u = inconclusive; x = no result given; + = active, no number.

SMILES	Mtb hypoxia rep	PfHsp40 rescue	TcdB GH inh	Sa RN4220 lethal	ugtP null kill	MazEF act
COc1ccc(C2CC=C(C(=O)O)C(c3cccc(Cl)c3)N2S(=O)(=O)c2ccc(Cl)cc2)cc1 (configuration not stated)	4.3	x	x	23.4	35.2	x
Cc1ccc(N2C(=O)N3C4c5ccccc5OCC4C(c4ccccc4)[C@@]3(C)C2=O)cc1 (some centres not stated)	-13.9	x	x	-2.7	-2.7	x
CCN1CCCCC(=NO)C(=NO)CCCC1	10.6	x	x	2.9	4.6	x
COc1ccc(-c2csc3ncnc(N4CCN(S(=O)(=O)c5ccc(C)cc5)CC4)c23)cc1	4.0	0.4	2.4	1.6	-11.9	-34.5
CCC(=O)c1c(O)n(C2CCCCCC2)c(=O)[nH]c1=O	10.6	80.7*	x	10.4	5.5	-13.7
COC(=O)C1=C(C)NC(C)=C(C(=O)OC)C1c1ccccc1[N+](=O)[O-]	x	37.0*	1.2	x	x	-7.8
Cc1cccc(CSc2nnc(N)n2-c2ccccc2)c1	10.7	-0.8	x	8.6	4.3	0.3
Clc1ccc(-c2cc3ccccc3nc2N2CCOCC2)cc1	11.1	11.3	-0.3	2.1	92.9*	-0.7
O=c1[nH]c(N/N=C\c2ccc(F)cc2)nc2ccccc12	x	-2.7	1.4	x	x	55.8*
Cc1cc(C=C2C(=O)c3ccccc3C2=O)c(C)n1-c1ccccc1	6.0	-0.5	x	9.2	-15.8	156.1*
CC1CN(S(=O)(=O)c2c(F)cccc2F)CCN1S(=O)(=O)c1ccc2c(c1)OCCO2 (configuration not stated)	16.7	x	x	7.9	-2.4	x
O=C(NN=Cc1cccc(Oc2ccccc2)c1)c1ccccc1Br	3.6	x	x	-2.9	99.0*	x
COc1cc2c(ccc3c4cc(OC)c(OC)cc4c[n+](C)c23)cc1O	x	126.9*	9.4	x	x	-4.3
Cc1cc(NS(=O)(=O)c2ccc(C3CCCCC3)cc2)no1	0.4	509.5*	0.2	22.2	-36.6	-2.2
C[C@@H]1CN([C@H](C)CO)C(=O)c2cc(NC(=O)NC3CCCCC3)ccc2O[C@H]1CN(C)S(=O)(=O)c1cn(C)cn1	x	x	0.2	x	x	x
O=C(O)c1ccn2c(C(=O)c3ccc(Cl)cc3)c(-c3ccccc3)cc2c1	x	71.6*	1.0	x	x	6.6
CNC(=O)C1=C[C@@H](c2ccc(OC)cc2)C[C@@H](OCCCCO)O1	x	x	0.2	x	x	x
CC(=NNC(=S)N1CCN(c2ccccn2)CC1)c1ccccn1	x	-0.1	0.6	x	x	11.2
O=C(NN=Cc1c(O)ccc2ccccc12)c1cccnc1	-4.1	x	x	7.2	8.1	x
COc1ccc(C=NNC(=O)c2ccc(O)cc2O)cc1CSc1ccccn1	8.0	x	x	6.4	-2.2	x
Cc1ccc(S(=O)(=O)N2CCN(Cc3nc4sc(C)c(C)c4c(=O)[nH]3)CC2)cc1	12.2	-0.7	x	3.4	5.1	88.2*
N=c1n(CC(=O)c2ccc([N+](=O)[O-])cc2)c2ccccc2n1Cc1ccc(Cl)cc1	2.4	0.5	x	21.6	-11.0	177.8*
CCCCC(=O)NC(=S)Nc1ccc(S(=O)(=O)N2CCCC2)cc1	12.9	0.3	x	5.3	93.6*	-3.5
COc1ccc(O)c(C(=O)CC(=O)c2ccccc2C)c1	1.9	314.2*	1.0	30.7	12.0	-0.8
N#Cc1ccc(-c2ccc([C@@H]3[C@H]4CN(S(=O)(=O)c5ccccc5)CCCCN4[C@H]3CO)cc2)cc1	x	x	-0.1	x	x	x
SMILES	Mtb hypoxia rep	PfHsp40 rescue	TcdB GH inh	Sa RN4220 lethal	ugtP null kill	MazEF act
O=C(CCN1C(=O)/C(=C/c2ccc(Cl)cc2)SC1=S)Nc1cccc(C(=O)O)c1	3.2	-0.5	-0.5	3.7	6.5	-18.9
C[C@H]1CCCCO[C@H](CN(C)C(=O)CCC(F)(F)F)[C@@H](C)CN([C@@H](C)CO)C(=O)c2cc(N(C)C)ccc2O1	x	x	-12.9	x	x	x
Cc1ccc(C(=O)Nc2ccc3ccccc3n2)cc1	4.8	-0.1	0.7	6.7	-0.6	0.6
CCN1C(=O)/C(=C2\C=Cc3ccccc3N2CC)OC1=S	21.3	-0.6	0.4	7.5	12.8	234.6*
O=C(OCC(=O)C12CC3CC(CC(C3)C1)C2)c1ccccc1O	2.2	0.0	-0.1	1.4	5.7	10.7
COc1ccc(NCc2nc3ccccc3n2CCOc2ccc(C)cc2)cc1	2.2	75.1*	-0.7	-4.4	-3.5	-5.3
S=C(NCc1ccccc1)NC1CCCc2ccccc21 (configuration not stated)	4.8	35.8*	-0.6	-2.1	1.9	10.9
COc1ccc(N=c2oc3c(OC)cccc3cc2C(=O)NCc2ccco2)cc1OC	-11.6	-0.9	x	5.1	-11.2	343.5*
S=c1[nH]nc2ccccn12	-5.8	0.3	26.5*	0.4	-5.7	3.2
COC(=O)CSc1[nH]c2ccc(Br)cc2c1[N+](=O)[O-]	37.3*	1.2	-1.0	6.5	-0.7	-0.5
Cc1ccc(S(=O)(=O)Nc2ccc3c(c2)C(=O)N(C)[C@@H]2CC[C@H](CC(=O)NCCc4ccncc4)O[C@H]2CO3)cc1	x	x	0.4	x	x	x
C[C@@H]1CCCCO[C@@H](CN(C)S(=O)(=O)c2cccs2)[C@H](C)CN([C@@H](C)CO)C(=O)c2cc(NC(=O)C3CCCCC3)ccc2O1	x	x	1.0	x	x	x
O=C(NN=Cc1ccc(-c2cccc(Cl)c2)o1)C(=O)NC1CCCC1	7.3	x	x	0.0	-3.6	x
COc1ccc(-c2nnc(SCc3nnc(-c4ccccc4)o3)n2-c2ccccc2)cc1	-2.4	-0.1	x	6.3	-4.9	68.9*
COC(=O)c1ccc(NC(=O)Cn2nc(-c3ccncc3)nc2SCC(=O)Nc2nccs2)cc1	-12.1	1.4	x	-4.3	-10.1	55.6*
CCn1cc(C(=O)O)c(=O)c2cc(F)c(N3CCN(C(=S)NC(=O)c4cccc(F)c4)CC3)cc21	15.8	1.1	0.2	12.4	9.0	-1.8
N#CC(=NNc1ccc(Cl)cc1)C(N)=S	x	x	x	81.3	88.1*	x
CN(C)c1cccc2c(C=NO)ccc(N(C)C)c12	6.1	x	x	6.0	3.9	x
Cc1ccc(-c2cc(C(=O)N3CCc4ccccc4C3)[nH]n2)cc1C	9.1	3.3	1.3	6.6	3.3	-2.8
O=C(NC(=S)Nc1ccc(-c2ccccc2)cc1)c1ccccc1	x	0.7	-0.5	-10.8	7.1	-5.9
Cc1cccc(-n2c(C)cc(C=NNC(=O)c3ccc(CN4CCOCC4)cc3)c2C)c1	0.5	x	x	0.5	6.4	x
CNc1ccc2oc(C[C@H]3O[C@@]4(CC[C@H]3C)O[C@H]([C@H](C)C(=O)c3ccc[nH]3)[C@H](C)C[C@H]4C)nc2c1C(=O)O	x	142.8*	1.2	x	x	3.3
